A selection: hits, their analogues and other compounds. The true share with any hit is near 0.47%.
FadD28 binding – inhibitors of FadD28 bisubstrate probe binding, primary screen, biochemical, fluorescence polarization, single point; 0.22% of 360,000 active; Mycobacterium tuberculosis FadD28 fatty-acid-AMP ligase; inhibition, % at 12.5 µM; AID 588549, 2011; in the data active means inhibition above about 8.5%, passing the limit was not always enough
Yp Topo-I inh – Yersinia pestis topoisomerase I inhibitors, primary screen, biochemical, cleavage product accumulation, plate reader, single point; activity, % at 10 µM; DNA topoisomerase I (Yersinia pestis CO92); AID 504884, 2011; Y. pestis Topo-I cleavage product accumulation; 0.064% of 360,000 active; in the data active means activity above about 50%, passing the limit was not always enough
BioA inh – M. tuberculosis BioA enzyme inhibitors, primary screen, biochemical, plate reader, single point, HTS. 7,8-diaminopelargonic acid synthase BioA (Mycobacterium tuberculosis). purified M. tuberculosis BioA enzyme. inhibition, % at 9.99 µM. 0.096% of 360,000 active. AID 602481, 2012; in the data active means inhibition above about 40%
TcdB GH inh – TcdB glycohydrolase inhibitors, primary screen, biochemical, single point, plate reader. TcdB glycohydrolase enzymatic assay. inhibition, % at 9.99 µM. 0.24% of 350,000 active. AID 652162, 2013; in the data active means inhibition above about 10%
Large screens that a line does not name were inactive.

CN1C(=O)c2cc(NC(=O)c3cccc(F)c3)ccc2OC[C@H]2O[C@H](CC(=O)NCC3CCCCC3)CC[C@H]21	none (no result: FadD28 binding, Yp Topo-I inh)
C=C1CCN(Cc2ccccc2)S(=O)(=O)c2ccccc21	TcdB GH inh 11
COc1ccc(NC(=O)N2CC(=O)N3[C@H](C2)[C@H](c2ccc(/C=C/c4ccccc4)cc2)[C@@H]3CO)cc1	none (no result: FadD28 binding, Yp Topo-I inh, BioA inh)
COc1cccc(OCc2cc(C(=O)N(C)Cc3nc4ccccc4[nH]3)no2)c1	none
CC(Oc1ccc(F)cc1)C(=O)Nc1ccccc1N1CCCCC1 (configuration not stated)	Yp Topo-I inh 65
CS(=O)(=O)c1ccc(Cl)c(NC(=O)C2CC(=O)N(Cc3ccco3)C2)c1 (configuration not stated)	none
Cc1cc(C)c2cc(C)c3nnc(SCC(=O)NCc4ccc5c(c4)OCO5)n3c2c1	none (no result: TcdB GH inh)
O=C(Nc1ccc(O)cc1)/C(=C\c1cccs1)NC(=O)c1ccccc1	TcdB GH inh 19 (no result: BioA inh)
CC1NC(=O)c2cc3ccccc3cc2-n2c1nc1ccccc1c2=O (configuration not stated)	none
O=S(=O)(c1ccc(SCc2ccc(Cl)cc2)nc1)N1CCCC1	Yp Topo-I inh 53
CCCCCCn1c(COc2ccccc2F)nnc1SCC(=O)NC1CCS(=O)(=O)C1 (configuration not stated)	none
CCCCn1c(=S)[nH]c2c(=O)n(C)c(=O)n(C)c21	TcdB GH inh 52
Cc1ccc(/C=C/C(=O)c2ccccc2O)cc1	none
O=[N+]([O-])c1cccc(/C=N/n2c(C3CCCCC3)n[nH]c2=S)c1	FadD28 binding 18 (no result: BioA inh)
COCCCNc1nc(=S)[nH]c2cc(OC)c(OC)cc12	none (no result: TcdB GH inh)
COc1cc(OC)cc(C(=O)NNC(=O)CN2C(=O)NC(C)(c3ccc(C)cc3)C2=O)c1 (configuration not stated)	TcdB GH inh 14
COC(=O)c1ccc(Cn2cnc3c(sc4nc(N5CCOCC5)c5c(c43)CCCC5)c2=O)o1	Yp Topo-I inh 52 (no result: TcdB GH inh)
COc1ccc(C2=CC3=C(Br)C(=O)C(C)(OC(=O)c4cccs4)C(=O)C3=CO2)cc1 (configuration not stated)	FadD28 binding 16.0
Cc1cc(C)cc(N=C2NC(=O)CS2)c1	TcdB GH inh 13
COc1cccc(NC(=O)Cn2c(=O)oc3ccccc32)c1	FadD28 binding 39 (no result: BioA inh)
COc1ccc(N2CC(C(=O)Nc3cccc(S(=O)(=O)N4CCCC4)c3)CC2=O)c(OC)c1 (configuration not stated)	none
C=CCOc1ccc(/C=C2\SC(=S)N(NS(=O)(=O)c3ccccc3)C2=O)cc1	FadD28 binding 12.0 (no result: BioA inh)
COC(=O)CN1C(=O)[C@H]2[C@@H](/C=C/c3ccccc3)N3C(=O)CN(Cc4ccc(-c5ccccc5)cc4)C(=O)[C@@]3(C)[C@H]2C1=O	none
O=C(C[C@H]1CC[C@@H]2[C@H](COC[C@@H](O)CN2C(=O)Nc2ccc(Cl)c(Cl)c2)O1)NCc1ccncc1	TcdB GH inh 18.1 (no result: FadD28 binding, Yp Topo-I inh)
CNC(=O)C[C@H]1CC[C@@H]2[C@@H](COc3ccc(NS(=O)(=O)c4ccccc4C)cc3C(=O)N2C)O1	none (no result: FadD28 binding, Yp Topo-I inh)
CSc1ccccc1OCc1cc(C(=O)N(C)Cc2nonc2C)no1	none
O=C(COC(=O)CNS(=O)(=O)c1ccc2ccccc2c1)Nc1ccccc1Sc1ccccc1	Yp Topo-I inh 62 (no result: BioA inh)
CNC(=O)C[C@H]1CC[C@@H]2[C@H](COc3ccc(NC(=O)c4ccc(OC)cc4)cc3C(=O)N2C)O1	TcdB GH inh 17 (no result: FadD28 binding, Yp Topo-I inh)
Cc1ccc(C(=O)NCCSCc2ccc(Cl)cc2Cl)cc1[N+](=O)[O-]	FadD28 binding 17 (no result: BioA inh)
CC(C)CN1CCN(CC#Cc2ccccc2)CC1CCO (configuration not stated)	TcdB GH inh 10 (no result: BioA inh)
Cc1ccccc1-n1ncc2c1CC(C)(C)CC2NC(=O)CCC1=NNC(=O)CC1 (configuration not stated)	none
Cc1ccc2c(C)c3ccc4ccccc4c3c[n+]2c1	TcdB GH inh 11 (no result: BioA inh)
O=C(c1ccc(F)cc1)c1ccc(-c2ccc(F)cc2)nc1	none
C[C@@H]1CN([C@H](C)CO)C(=O)c2cc(NC(=O)C3CCCCC3)ccc2O[C@@H](C)CCCCO[C@H]1CN(C)C(=O)NC1CCCCC1	none (no result: FadD28 binding, Yp Topo-I inh)
O=C(O)c1cccnc1Sc1ccccc1Cl	none
Cc1ccc(CNC(=O)CCc2nnc3ccc(NCCCN4CCCC4=O)nn23)cc1	none
CCCCCCCNC(=O)C1(CC2CC(c3cccc(Br)c3)=NO2)CCN(C(=O)C2CCCC2)CC1 (configuration not stated)	Yp Topo-I inh 60
Cc1c(C)c2ccc(OCC(=O)NCc3ccccn3)cc2oc1=O	none
CNc1nc(C23CC4CC(CC(C4)C2)C3)cs1	TcdB GH inh 12 (no result: BioA inh)
COc1ccc(/C=C/c2nc3ccccc3n2C)cc1	TcdB GH inh 13 (no result: BioA inh)
O=C(NNc1ccc(-c2csnn2)cc1)c1ccccc1C(F)(F)F	TcdB GH inh 12.5
COc1ccc(C2(CNC(=O)c3ccc(OC)c([N+](=O)[O-])c3)CCCCC2)cc1OC	FadD28 binding inconclusive, TcdB GH inh 12
Cc1ccc(C(=O)O/N=C(\N)c2nonc2N)cc1	none
COc1ccccc1OCC(=O)Nc1ccc(-c2nnc(-c3ccco3)o2)cc1	TcdB GH inh 11.9
Cc1cccc(C(C)C)c1NC(=O)CSc1cccc[n+]1[O-]	none
CN(C)/C=N/c1ncc(C(=O)c2ccc3ccccc3c2)s1	none (no result: TcdB GH inh)
Cc1cc(C)c(Nc2cc(S(=O)(=O)O)c(N)c3c2C(=O)c2ccccc2C3=O)c(C)c1	FadD28 binding 64 (no result: BioA inh, TcdB GH inh)
CCOCC(=O)Nc1cc(Cl)ccc1C	TcdB GH inh 10 (no result: BioA inh)
O=C(c1ccc([N+](=O)[O-])cc1)N1CCN(c2cccc3[nH]ccc23)CC1	TcdB GH inh 10 (no result: BioA inh)
O=C(Cc1ccc(Cl)cc1)NNc1c(F)c(F)cc(F)c1F	none (no result: BioA inh)
COc1cccc(S(=O)(=O)N[C@@H]2CC[C@H](CCN)O[C@H]2CO)c1	none (no result: FadD28 binding, Yp Topo-I inh)
Clc1ccc(OCCCn2ccnc2)c(Br)c1	none (no result: BioA inh, TcdB GH inh)
Cc1cc(O)c(CN(C)C)c2c1C(=O)/C(=C/c1ccco1)O2	none (no result: BioA inh)
[O-][n+]1ccccc1/C=C/c1ccccc1	none (no result: BioA inh)
Cn1c(=O)c2[nH]c(=S)n(Cc3ccccc3)c2n(C)c1=O	TcdB GH inh 50 (no result: BioA inh)
Cc1cccc(N=C2NC(=O)/C(=C/C=C/c3ccco3)S2)c1C	FadD28 binding 11.2 (no result: BioA inh, TcdB GH inh)
O=C(CN1C(=O)S/C(=C\c2ccc(O)c([N+](=O)[O-])c2)C1=O)Nc1ccc(N2CCOCC2)cc1	none
COc1cccc(C(=O)COC(=O)c2ccc(NC(=O)c3ccccc3)cc2)c1	TcdB GH inh 22
COc1ccc(S(=O)(=O)Nc2ccc3c(c2)C(=O)N([C@H](C)CO)C[C@H](C)[C@@H](CN(C)C(=O)c2ccncc2)OCCCC[C@H](C)O3)cc1	none (no result: FadD28 binding, Yp Topo-I inh)
Oc1ccc(/C=N/NC(=S)Nc2cccnc2)cc1O	TcdB GH inh 26 (no result: BioA inh)
COc1ccc(C(=O)NCc2ccc(C)cc2)cc1S(=O)(=O)N1CCCc2ccccc21	FadD28 binding 9.9 (no result: TcdB GH inh)

Screening data: PubChem BioAssay, Broad Institute
